Columns and labels:
[1] = target: T1, CDK3/cyclin E (Homo sapiens) (UniProt P24864+O96020+Q00526); conditions: at 1 µM
[2] = target: T1, CDK3/cyclin E (Homo sapiens); conditions: at 10 µM
[3] = target: T2, Cyclin-dependent kinase 5/CDK5 activator 1 (Homo sapiens) (UniProt Q00535+Q15078); conditions: at 1 µM
[4] = target: T2, Cyclin-dependent kinase 5/CDK5 activator 1 (Homo sapiens); conditions: at 10 µM
[5] = target: T2, Cyclin-dependent kinase 5/CDK5 activator 1 (Homo sapiens); conditions: at 1 µM; remark: listed apart in the source
[6] = target: T2, Cyclin-dependent kinase 5/CDK5 activator 1 (Homo sapiens); conditions: at 10 µM; remark: listed apart in the source
[7] = target: T3, CDK6/cyclin D3 (Homo sapiens) (UniProt P30281+Q00534); conditions: at 1 µM
[8] = target: T3, CDK6/cyclin D3 (Homo sapiens); conditions: at 10 µM
[9] = target: T4, Cyclin-dependent kinase 7/ cyclin H (Homo sapiens) (UniProt P51946+P50613); conditions: at 1 µM
[10] = target: T4, Cyclin-dependent kinase 7/ cyclin H (Homo sapiens); conditions: at 10 µM

T1 sequence (O96020 whole entry, looked up): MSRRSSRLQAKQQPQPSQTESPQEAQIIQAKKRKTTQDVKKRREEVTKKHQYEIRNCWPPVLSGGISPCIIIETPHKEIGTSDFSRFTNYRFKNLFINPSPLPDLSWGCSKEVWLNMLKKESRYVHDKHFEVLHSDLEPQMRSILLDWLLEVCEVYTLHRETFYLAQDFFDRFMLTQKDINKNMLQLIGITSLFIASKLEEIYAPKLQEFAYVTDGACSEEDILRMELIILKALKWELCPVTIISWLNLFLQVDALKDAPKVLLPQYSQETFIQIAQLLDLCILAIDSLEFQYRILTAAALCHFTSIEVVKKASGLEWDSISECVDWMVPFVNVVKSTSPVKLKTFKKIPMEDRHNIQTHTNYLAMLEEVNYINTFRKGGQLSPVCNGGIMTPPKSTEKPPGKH
T1 sequence (P24864 whole entry, looked up): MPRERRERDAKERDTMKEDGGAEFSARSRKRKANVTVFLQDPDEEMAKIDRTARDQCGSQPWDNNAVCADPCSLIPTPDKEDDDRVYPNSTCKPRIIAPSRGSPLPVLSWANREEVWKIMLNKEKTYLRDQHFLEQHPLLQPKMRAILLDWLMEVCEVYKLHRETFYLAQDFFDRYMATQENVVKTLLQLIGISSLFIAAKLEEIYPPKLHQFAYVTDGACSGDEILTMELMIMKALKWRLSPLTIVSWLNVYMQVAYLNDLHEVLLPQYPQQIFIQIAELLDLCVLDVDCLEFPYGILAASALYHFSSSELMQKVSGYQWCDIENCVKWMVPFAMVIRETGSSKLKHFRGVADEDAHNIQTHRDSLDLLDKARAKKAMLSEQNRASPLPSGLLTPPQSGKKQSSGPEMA
T1 sequence (Q00526 whole entry, looked up): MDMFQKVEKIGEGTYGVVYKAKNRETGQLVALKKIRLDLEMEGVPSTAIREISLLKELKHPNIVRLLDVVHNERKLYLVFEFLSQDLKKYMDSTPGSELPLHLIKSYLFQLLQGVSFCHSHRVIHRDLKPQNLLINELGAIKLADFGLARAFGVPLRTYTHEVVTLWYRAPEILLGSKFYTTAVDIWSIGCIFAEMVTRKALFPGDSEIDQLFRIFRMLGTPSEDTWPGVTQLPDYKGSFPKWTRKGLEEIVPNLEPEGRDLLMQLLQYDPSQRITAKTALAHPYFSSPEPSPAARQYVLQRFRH
T2 sequence (Q00535 whole entry): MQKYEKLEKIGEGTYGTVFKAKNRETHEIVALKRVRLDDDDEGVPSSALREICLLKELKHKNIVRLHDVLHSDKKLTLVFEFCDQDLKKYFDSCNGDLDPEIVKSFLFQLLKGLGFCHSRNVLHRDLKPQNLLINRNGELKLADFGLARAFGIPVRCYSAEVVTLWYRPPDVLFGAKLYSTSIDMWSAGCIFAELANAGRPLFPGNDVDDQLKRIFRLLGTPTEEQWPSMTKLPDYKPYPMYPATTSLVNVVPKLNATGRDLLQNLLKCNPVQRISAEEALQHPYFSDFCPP
T2 sequence (Q15078 99-307 partner limits assumed): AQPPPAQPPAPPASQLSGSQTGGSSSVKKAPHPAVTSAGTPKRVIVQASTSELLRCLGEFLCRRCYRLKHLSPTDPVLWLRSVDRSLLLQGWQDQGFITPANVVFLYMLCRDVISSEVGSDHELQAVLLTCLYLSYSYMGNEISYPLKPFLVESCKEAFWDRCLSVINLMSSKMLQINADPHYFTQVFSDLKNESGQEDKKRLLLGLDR

Structure (SMILES)	residual activity [1] [%]	residual activity [2] [%]	residual activity [3] [%]	residual activity [4] [%]	residual activity [5] [%]	residual activity [6] [%]	residual activity [7] [%]	residual activity [8] [%]	residual activity [9] [%]	residual activity [10] [%]
O=c1[nH]c2ccccc2n1C1CCN(Cc2ccc(-c3nc4cc5[nH]cnc5cc4nc3-c3ccccc3)cc2)CC1	105	82	95	77	100	104	105	103	98	85
COC(=O)[C@@]1(O)C[C@H]2O[C@]1(C)n1c3ccccc3c3c4c(c5c6ccccc6n2c5c31)C(=O)NC4	27	2	4	1	3	1	15	4	55	16
N/C(=N\[N+](=O)[O-])N/N=C\c1ccc(-c2cccc([N+](=O)[O-])c2)o1		81		86						
CC(C)[C@H](CO)Nc1nc(Nc2cccc(Cl)c2)c2ncn(C(C)C)c2n1	14	3	0	0	1	0	98	44	17	1
COc1cc2ncnc(Nc3ccc(OCc4ccccc4)cc3)c2cc1OC	110	100	106	83	111	102	117	100	88	96
O=C1c2ccccc2-c2nc3nnnn3nc21							103	101		129
COc1ccc2c(c1)/C(=C/c1cnc[nH]1)C(=O)N2			0	0	0	0			67	18
c1cc(-c2cnn3cc(-c4ccc(OCCN5CCCCC5)cc4)cnc23)ccn1		41	55	10	73	19	68	11	50	9
CCc1nc(-c2ccc(OC)cc2)[nH]c1-c1ccncc1	102		101		109					
COc1ccc2c(c[n+](C)c3c4cc5c(cc4ccc23)OCO5)c1OC		85			89	91		82	87	
O=[N+]([O-])/C=C/c1ccc2c(c1)OCO2	87	88	97	106	91	96	99	98	81	119
O=C1Nc2ccc3ncsc3c2/C1=C/c1c[nH]cn1	1	-1	1	0	1	-1	10	4	15	3
COc1cc(OC)c(/C=C2\C(=O)Nc3ccccc32)c(OC)c1	84	78	88	85	99	77	90	77	90	84
CCn1cnc2c(Nc3cccc(Cl)c3)nc(N[C@@H]3CCCC[C@@H]3N)nc21	6	0	1	0	0	-1	82	31	5	-1
C[S+]([O-])c1ccc(-c2nc(-c3ccc(F)cc3)c(-c3ccncc3)[nH]2)cc1 (centres undefined)	108	93	117	121	120	100	116	111	118	100
O=C1NC(=O)c2c1c1c3ccccc3n3c1c1c2c2ccccc2n1C1CCC3O1	46	41	73	86	75	65	95	76		
CN[C@@H]1C[C@H]2O[C@@](C)([C@@H]1OC)n1c3ccccc3c3c4c(c5c6ccccc6n2c5c31)C(=O)NC4				2						
CC(C)(C)c1cc(C=C(C#N)C#N)cc(Br)c1O	109	103	107	113	96		113	101		

From ChEMBL document CHEMBL2218924, “A broad activity screen in support of a chemogenomic map for kinase signalling research and drug discovery” (Biochem J, 2013)
